Measured values reported in paper PMC11006913.
Numbering of substitutions follows the chain as printed.

How the values were obtained:
Test in all cases: PBM; 200 nM protein, PBS
Conditions in all cases: dsDNA, one strand shown
[1] = biological target: PRRX1 (Homo sapiens, UniProt P54821 80-166, F113S)
[2] = biological target: PRRX1 (Homo sapiens, UniProt P54821 80-166)
[3] = biological target: T1, SIX6 (Homo sapiens, UniProt O95475 114-200, T165P)
T1 sequence: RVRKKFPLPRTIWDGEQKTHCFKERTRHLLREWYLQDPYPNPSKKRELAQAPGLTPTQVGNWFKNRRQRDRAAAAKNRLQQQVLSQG

[4] = biological target: T2, SIX6 (Homo sapiens, UniProt O95475 114-200, H141N)
T2 sequence: T1 sequence with H28N, P52T

[5] = biological target: T3, SIX6 (Homo sapiens, UniProt O95475 114-200, T139Q)
T3 sequence: T1 sequence with T26Q, P52T

[6] = biological target: T4, SIX6 (Homo sapiens, UniProt O95475 114-200, T165A)
T4 sequence: T1 sequence with P52A

[7] = biological target: T5, SIX6 (Homo sapiens, UniProt O95475 114-200, T165G)
T5 sequence: T1 sequence with P52G

[8] = biological target: T6, SIX6 (Homo sapiens, UniProt O95475 114-200, L167V)
T6 sequence: T1 sequence with P52T, L54V

[9] = biological target: T7, SIX6 (Homo sapiens, UniProt O95475 114-200)
T7 sequence: T1 sequence with P52T

[10] = biological target: T8, SIX6 (Homo sapiens, UniProt O95475 114-200, T165I)
T8 sequence: T1 sequence with P52I

[11] = biological target: T9, SIX6 (Homo sapiens, UniProt O95475 114-200, L167M)
T9 sequence: T1 sequence with P52T, L54M

PRRX1 (Homo sapiens, UniProt P54821 80-166), sequence (P54821 80-166): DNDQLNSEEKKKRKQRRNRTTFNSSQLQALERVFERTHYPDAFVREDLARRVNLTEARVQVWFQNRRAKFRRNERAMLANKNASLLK
PRRX1 (Homo sapiens, UniProt P54821 80-166, F113S), sequence (P54821 80-166 F113S): as the sequence (P54821 80-166) above, with F34S counted along it

CAGAACCC
binding signal [1]: 9.51 upbm affinity estimate (log intensity, higher = more binding, comparable within an allelic series)
binding signal [2]: 9.39 upbm affinity estimate (log intensity, higher = more binding, comparable within an allelic series)

CCAGAGTC
binding signal [1]: 9.5 upbm affinity estimate (log intensity, higher = more binding, comparable within an allelic series)
binding signal [2]: 9.46 upbm affinity estimate (log intensity, higher = more binding, comparable within an allelic series)

ATTACAAC
binding signal [1]: 10.3 upbm affinity estimate (log intensity, higher = more binding, comparable within an allelic series)
binding signal [2]: 12.1 upbm affinity estimate (log intensity, higher = more binding, comparable within an allelic series)

GGGATACC
binding signal [3]: 9.29 upbm affinity estimate (log intensity, higher = more binding, comparable within an allelic series)

GATATGGC
binding signal [3]: 9.27 upbm affinity estimate (log intensity, higher = more binding, comparable within an allelic series)

AGATCCGC
binding signal [3]: 9.23 upbm affinity estimate (log intensity, higher = more binding, comparable within an allelic series)

ACCGGATC
binding signal [3]: 9.31 upbm affinity estimate (log intensity, higher = more binding, comparable within an allelic series)

GACGATCC
binding signal [3]: 9.26 upbm affinity estimate (log intensity, higher = more binding, comparable within an allelic series)

CCGGATCA
binding signal [3]: 9.33 upbm affinity estimate (log intensity, higher = more binding, comparable within an allelic series)

AGGGGATC
binding signal [3]: 9.22 upbm affinity estimate (log intensity, higher = more binding, comparable within an allelic series)

CGATACAC
binding signal [4]: 11.1 upbm affinity estimate (log intensity, higher = more binding, comparable within an allelic series)
binding signal [5]: 11.2 upbm affinity estimate (log intensity, higher = more binding, comparable within an allelic series)
binding signal [6]: 11 upbm affinity estimate (log intensity, higher = more binding, comparable within an allelic series)

CTGGATCC
binding signal [3]: 9.18 upbm affinity estimate (log intensity, higher = more binding, comparable within an allelic series)

GCGATCCC
binding signal [3]: 9.24 upbm affinity estimate (log intensity, higher = more binding, comparable within an allelic series)

GGATCCCC
binding signal [3]: 9.23 upbm affinity estimate (log intensity, higher = more binding, comparable within an allelic series)

AAGGATCC
binding signal [3]: 9.15 upbm affinity estimate (log intensity, higher = more binding, comparable within an allelic series)

CAGGGATC
binding signal [3]: 9.11 upbm affinity estimate (log intensity, higher = more binding, comparable within an allelic series)

CCGGTATC
binding signal [3]: 9.21 upbm affinity estimate (log intensity, higher = more binding, comparable within an allelic series)

CCGTATCC
binding signal [3]: 9.24 upbm affinity estimate (log intensity, higher = more binding, comparable within an allelic series)

GGCCCTAC
binding signal [1]: 9.21 upbm affinity estimate (log intensity, higher = more binding, comparable within an allelic series)
binding signal [2]: 9.08 upbm affinity estimate (log intensity, higher = more binding, comparable within an allelic series)

GGATCCGA
binding signal [3]: 9.08 upbm affinity estimate (log intensity, higher = more binding, comparable within an allelic series)

CCGATACG
binding signal [3]: 9.12 upbm affinity estimate (log intensity, higher = more binding, comparable within an allelic series)

ACTACAAT
binding signal [3]: 10.1 upbm affinity estimate (log intensity, higher = more binding, comparable within an allelic series)

AGGGATCG
binding signal [3]: 9.2 upbm affinity estimate (log intensity, higher = more binding, comparable within an allelic series)

CATATCAC
binding signal [4]: 11.1 upbm affinity estimate (log intensity, higher = more binding, comparable within an allelic series)
binding signal [7]: 11.1 upbm affinity estimate (log intensity, higher = more binding, comparable within an allelic series)
binding signal [6]: 11 upbm affinity estimate (log intensity, higher = more binding, comparable within an allelic series)
binding signal [8]: 10.9 upbm affinity estimate (log intensity, higher = more binding, comparable within an allelic series)

CCTGGATC
binding signal [3]: 9.18 upbm affinity estimate (log intensity, higher = more binding, comparable within an allelic series)

CGATCCGC
binding signal [3]: 9.21 upbm affinity estimate (log intensity, higher = more binding, comparable within an allelic series)

GGGATCCA
binding signal [3]: 9.27 upbm affinity estimate (log intensity, higher = more binding, comparable within an allelic series)

CCGGATCG
binding signal [3]: 9.19 upbm affinity estimate (log intensity, higher = more binding, comparable within an allelic series)

CATAACAC
binding signal [4]: 10 upbm affinity estimate (log intensity, higher = more binding, comparable within an allelic series)
binding signal [7]: 10.3 upbm affinity estimate (log intensity, higher = more binding, comparable within an allelic series)
binding signal [5]: 10.4 upbm affinity estimate (log intensity, higher = more binding, comparable within an allelic series)
binding signal [6]: 10.1 upbm affinity estimate (log intensity, higher = more binding, comparable within an allelic series)
binding signal [9]: 10.1 upbm affinity estimate (log intensity, higher = more binding, comparable within an allelic series)
binding signal [10]: 10.1 upbm affinity estimate (log intensity, higher = more binding, comparable within an allelic series)

GCGATACC
binding signal [4]: 11 upbm affinity estimate (log intensity, higher = more binding, comparable within an allelic series)
binding signal [3]: 9.27 upbm affinity estimate (log intensity, higher = more binding, comparable within an allelic series)
binding signal [11]: 10.3 upbm affinity estimate (log intensity, higher = more binding, comparable within an allelic series)
binding signal [5]: 11.1 upbm affinity estimate (log intensity, higher = more binding, comparable within an allelic series)

GAGGGATC
binding signal [3]: 9.26 upbm affinity estimate (log intensity, higher = more binding, comparable within an allelic series)

AACGATAC
binding signal [4]: 11.1 upbm affinity estimate (log intensity, higher = more binding, comparable within an allelic series)
binding signal [7]: 11.2 upbm affinity estimate (log intensity, higher = more binding, comparable within an allelic series)
binding signal [5]: 11.2 upbm affinity estimate (log intensity, higher = more binding, comparable within an allelic series)
binding signal [6]: 11 upbm affinity estimate (log intensity, higher = more binding, comparable within an allelic series)
binding signal [8]: 10.9 upbm affinity estimate (log intensity, higher = more binding, comparable within an allelic series)

CGCTCCAC
binding signal [1]: 9.44 upbm affinity estimate (log intensity, higher = more binding, comparable within an allelic series)
binding signal [2]: 9.3 upbm affinity estimate (log intensity, higher = more binding, comparable within an allelic series)
